As a reminder, the inhibition is the relative decrease from the control value, in per cent.

For experiment [1], the target named is High affinity nerve growth factor receptor (Homo sapiens) (UniProt P04629). The following applies: at 1 µM.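 Further: each value is the mean percent inhibition of TRKA.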
The target in experiment [2] is BDNF/NT-3 growth factors receptor (Homo sapiens) (UniProt Q16620). To be noted: at 0.1 µM.
The target is the same in experiment [3]. The following applies: at 1 µM.
The target in experiment [4] is NT-3 growth factor receptor (Homo sapiens) (UniProt Q16288). The following applies: at 0.1 µM.
Experiment [5] has the same target. The following applies: at 1 µM.
In experiment [6] the target is T1, Tyrosine-protein kinase TXK (Homo sapiens) (UniProt P42681).
T1 sequence (whole entry): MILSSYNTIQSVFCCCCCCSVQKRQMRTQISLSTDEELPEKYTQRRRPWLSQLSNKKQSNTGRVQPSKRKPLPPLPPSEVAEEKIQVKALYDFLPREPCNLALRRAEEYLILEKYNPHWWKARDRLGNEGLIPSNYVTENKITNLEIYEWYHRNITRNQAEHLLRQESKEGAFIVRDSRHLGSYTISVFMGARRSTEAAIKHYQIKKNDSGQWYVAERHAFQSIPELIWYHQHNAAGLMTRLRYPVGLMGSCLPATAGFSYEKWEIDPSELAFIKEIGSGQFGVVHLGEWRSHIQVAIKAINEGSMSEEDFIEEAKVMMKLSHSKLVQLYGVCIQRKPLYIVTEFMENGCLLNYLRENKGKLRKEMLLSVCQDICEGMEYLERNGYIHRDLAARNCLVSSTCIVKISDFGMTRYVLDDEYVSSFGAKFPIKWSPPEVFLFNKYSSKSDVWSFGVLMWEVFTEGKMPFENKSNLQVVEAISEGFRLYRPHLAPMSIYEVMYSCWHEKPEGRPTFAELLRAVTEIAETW
The following applies: at 0.1 µM.

The target of experiment [7] is T1, Tyrosine-protein kinase TXK (Homo sapiens). The following applies: at 1 µM.
Experiment [8] addresses Non-receptor tyrosine-protein kinase TYK2 (Homo sapiens) (UniProt P29597). To be noted: at 0.1 µM.
The target in experiment [9] is T2, Dual specificity protein kinase TTK (Homo sapiens) (UniProt P33981).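 Further: reported figures are mean TTK inhibition at 1 µM.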
T2 sequence (whole entry): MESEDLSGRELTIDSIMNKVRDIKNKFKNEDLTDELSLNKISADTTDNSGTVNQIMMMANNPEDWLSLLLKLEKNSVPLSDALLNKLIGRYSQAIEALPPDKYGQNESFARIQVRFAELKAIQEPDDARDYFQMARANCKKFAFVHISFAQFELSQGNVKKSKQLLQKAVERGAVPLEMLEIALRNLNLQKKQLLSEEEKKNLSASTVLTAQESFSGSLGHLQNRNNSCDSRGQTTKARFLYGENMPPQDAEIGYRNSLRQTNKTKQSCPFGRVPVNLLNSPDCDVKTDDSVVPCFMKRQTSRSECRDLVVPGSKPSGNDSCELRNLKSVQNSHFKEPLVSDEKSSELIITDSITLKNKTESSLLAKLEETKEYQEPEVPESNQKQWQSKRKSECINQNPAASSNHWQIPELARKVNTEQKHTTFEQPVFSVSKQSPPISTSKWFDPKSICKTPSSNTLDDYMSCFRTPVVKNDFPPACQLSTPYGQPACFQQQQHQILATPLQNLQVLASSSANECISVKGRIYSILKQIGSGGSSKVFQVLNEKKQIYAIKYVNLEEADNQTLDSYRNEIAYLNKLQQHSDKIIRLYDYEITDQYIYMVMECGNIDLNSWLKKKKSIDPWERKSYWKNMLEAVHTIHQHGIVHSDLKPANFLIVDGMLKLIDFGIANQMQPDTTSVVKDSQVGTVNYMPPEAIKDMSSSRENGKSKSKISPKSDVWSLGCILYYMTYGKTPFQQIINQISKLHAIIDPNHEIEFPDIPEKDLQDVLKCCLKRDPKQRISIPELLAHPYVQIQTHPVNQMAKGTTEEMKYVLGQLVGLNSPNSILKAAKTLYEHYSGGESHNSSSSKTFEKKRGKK
The following applies: at 1 µM.

For experiment [10], the target named is T3, Aurora kinase A (Homo sapiens) (UniProt O14965).
T3 sequence (whole entry): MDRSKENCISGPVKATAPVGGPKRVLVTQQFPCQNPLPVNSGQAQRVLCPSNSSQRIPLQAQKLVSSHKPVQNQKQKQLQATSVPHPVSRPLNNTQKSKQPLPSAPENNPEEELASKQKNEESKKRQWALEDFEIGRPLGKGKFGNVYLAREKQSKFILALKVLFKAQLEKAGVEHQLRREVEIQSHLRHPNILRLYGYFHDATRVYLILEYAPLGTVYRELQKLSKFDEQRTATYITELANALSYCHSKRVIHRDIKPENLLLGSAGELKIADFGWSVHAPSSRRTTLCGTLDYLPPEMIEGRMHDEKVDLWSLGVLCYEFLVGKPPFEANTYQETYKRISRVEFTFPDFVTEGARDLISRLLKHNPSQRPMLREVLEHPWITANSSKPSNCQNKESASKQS
To be noted: at 0.1 µM.

In experiment [11] the target is T3, Aurora kinase A (Homo sapiens). To be noted: at 1 µM.
The target of experiment [12] is Aurora kinase B (Homo sapiens) (UniProt Q96GD4). To be noted: at 0.1 µM.
Experiment [13] shares this target. The following applies: at 1 µM.
Experiment [14] addresses T4, Aurora kinase C (Homo sapiens) (UniProt Q9UQB9).
T4 sequence (whole entry): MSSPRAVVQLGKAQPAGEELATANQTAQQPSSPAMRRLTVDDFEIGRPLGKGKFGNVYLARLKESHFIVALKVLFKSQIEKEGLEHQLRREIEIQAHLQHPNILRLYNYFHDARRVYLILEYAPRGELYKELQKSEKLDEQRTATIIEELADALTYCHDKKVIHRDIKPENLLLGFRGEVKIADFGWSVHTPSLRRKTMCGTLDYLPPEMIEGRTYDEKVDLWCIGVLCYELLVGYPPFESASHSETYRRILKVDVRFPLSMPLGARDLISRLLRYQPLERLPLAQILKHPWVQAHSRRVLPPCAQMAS
The following applies: at 0.1 µM.

Experiment [15] concerns the target T4, Aurora kinase C (Homo sapiens). To be noted: at 1 µM.
Experiment [16] has as its target Serine/threonine-protein kinase 10 (Homo sapiens) (UniProt O94804). The following applies: at 0.1 µM.
For experiment [17] the target is unchanged. To be noted: at 1 µM.
The target of experiment [18] is T5, Mitogen-activated protein kinase kinase kinase kinase 2 (Homo sapiens) (UniProt Q12851).
T5 sequence (whole entry): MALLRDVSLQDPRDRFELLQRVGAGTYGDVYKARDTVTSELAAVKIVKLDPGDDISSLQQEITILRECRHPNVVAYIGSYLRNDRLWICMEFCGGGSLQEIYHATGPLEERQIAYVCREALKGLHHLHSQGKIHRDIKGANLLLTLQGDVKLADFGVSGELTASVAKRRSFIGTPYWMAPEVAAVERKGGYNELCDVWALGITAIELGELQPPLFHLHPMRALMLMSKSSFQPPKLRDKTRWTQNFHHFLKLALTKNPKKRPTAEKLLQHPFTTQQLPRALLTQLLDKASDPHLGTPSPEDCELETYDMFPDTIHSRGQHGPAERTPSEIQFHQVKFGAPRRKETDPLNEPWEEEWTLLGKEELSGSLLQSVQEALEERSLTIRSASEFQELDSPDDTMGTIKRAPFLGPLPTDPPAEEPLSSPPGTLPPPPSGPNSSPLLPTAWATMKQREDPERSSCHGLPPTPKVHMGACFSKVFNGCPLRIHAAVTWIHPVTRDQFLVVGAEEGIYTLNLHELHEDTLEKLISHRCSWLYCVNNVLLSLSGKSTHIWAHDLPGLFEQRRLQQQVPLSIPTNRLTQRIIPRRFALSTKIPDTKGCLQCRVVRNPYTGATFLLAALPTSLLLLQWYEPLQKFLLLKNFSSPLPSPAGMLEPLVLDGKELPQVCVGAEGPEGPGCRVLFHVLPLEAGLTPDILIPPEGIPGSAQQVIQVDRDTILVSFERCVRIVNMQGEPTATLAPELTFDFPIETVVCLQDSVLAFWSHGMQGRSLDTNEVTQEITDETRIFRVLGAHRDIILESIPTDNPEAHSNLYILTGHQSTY
To be noted: at 0.1 µM.

The target in experiment [19] is T5, Mitogen-activated protein kinase kinase kinase kinase 2 (Homo sapiens). To be noted: at 1 µM.
Experiment [20] has as its target Mitogen-activated protein kinase kinase kinase kinase 4 (Homo sapiens) (UniProt O95819). The following applies: at 0.1 µM.

Sequence of Non-receptor tyrosine-protein kinase TYK2 (Homo sapiens) (P29597 whole entry): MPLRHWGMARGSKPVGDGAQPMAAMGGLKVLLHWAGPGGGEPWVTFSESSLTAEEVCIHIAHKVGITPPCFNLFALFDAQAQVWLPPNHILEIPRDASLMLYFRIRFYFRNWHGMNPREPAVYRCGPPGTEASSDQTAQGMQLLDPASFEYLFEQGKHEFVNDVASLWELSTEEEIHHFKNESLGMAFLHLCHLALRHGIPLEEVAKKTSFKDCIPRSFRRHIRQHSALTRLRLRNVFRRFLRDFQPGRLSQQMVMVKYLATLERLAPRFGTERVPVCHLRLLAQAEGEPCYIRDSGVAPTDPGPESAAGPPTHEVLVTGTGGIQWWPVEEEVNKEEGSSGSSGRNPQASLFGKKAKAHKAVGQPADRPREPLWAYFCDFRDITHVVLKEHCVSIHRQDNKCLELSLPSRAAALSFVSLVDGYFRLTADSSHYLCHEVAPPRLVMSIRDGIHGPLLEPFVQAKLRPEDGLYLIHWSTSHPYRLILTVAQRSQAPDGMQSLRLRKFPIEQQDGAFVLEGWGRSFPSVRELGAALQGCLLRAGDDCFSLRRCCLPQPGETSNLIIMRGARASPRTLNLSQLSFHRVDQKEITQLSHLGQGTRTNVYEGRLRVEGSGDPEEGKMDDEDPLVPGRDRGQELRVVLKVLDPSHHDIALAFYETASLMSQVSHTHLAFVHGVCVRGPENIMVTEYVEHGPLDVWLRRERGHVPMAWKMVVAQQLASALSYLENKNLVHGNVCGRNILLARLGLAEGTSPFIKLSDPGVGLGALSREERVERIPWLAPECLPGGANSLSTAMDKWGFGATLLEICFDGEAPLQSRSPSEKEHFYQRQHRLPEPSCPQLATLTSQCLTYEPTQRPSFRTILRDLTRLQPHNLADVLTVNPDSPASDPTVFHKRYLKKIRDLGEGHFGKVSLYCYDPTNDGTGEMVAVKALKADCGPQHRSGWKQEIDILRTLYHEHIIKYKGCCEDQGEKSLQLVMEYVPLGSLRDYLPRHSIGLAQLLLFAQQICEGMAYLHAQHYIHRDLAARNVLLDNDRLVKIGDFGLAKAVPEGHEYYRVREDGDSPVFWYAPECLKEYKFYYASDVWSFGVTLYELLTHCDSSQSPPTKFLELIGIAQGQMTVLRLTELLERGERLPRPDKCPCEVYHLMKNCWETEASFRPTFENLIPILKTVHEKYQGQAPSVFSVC
Sequence of Aurora kinase B (Homo sapiens) (Q96GD4 whole entry): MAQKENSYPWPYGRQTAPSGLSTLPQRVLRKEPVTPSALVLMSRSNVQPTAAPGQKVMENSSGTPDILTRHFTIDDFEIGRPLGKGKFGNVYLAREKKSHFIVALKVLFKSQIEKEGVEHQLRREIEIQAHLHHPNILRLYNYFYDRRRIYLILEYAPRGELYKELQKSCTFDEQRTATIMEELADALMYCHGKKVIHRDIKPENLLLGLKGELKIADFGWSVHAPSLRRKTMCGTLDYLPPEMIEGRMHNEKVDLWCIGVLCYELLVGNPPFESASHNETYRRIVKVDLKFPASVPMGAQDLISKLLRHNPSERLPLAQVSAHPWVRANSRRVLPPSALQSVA
Sequence of Serine/threonine-protein kinase 10 (Homo sapiens) (O94804 whole entry, looked up): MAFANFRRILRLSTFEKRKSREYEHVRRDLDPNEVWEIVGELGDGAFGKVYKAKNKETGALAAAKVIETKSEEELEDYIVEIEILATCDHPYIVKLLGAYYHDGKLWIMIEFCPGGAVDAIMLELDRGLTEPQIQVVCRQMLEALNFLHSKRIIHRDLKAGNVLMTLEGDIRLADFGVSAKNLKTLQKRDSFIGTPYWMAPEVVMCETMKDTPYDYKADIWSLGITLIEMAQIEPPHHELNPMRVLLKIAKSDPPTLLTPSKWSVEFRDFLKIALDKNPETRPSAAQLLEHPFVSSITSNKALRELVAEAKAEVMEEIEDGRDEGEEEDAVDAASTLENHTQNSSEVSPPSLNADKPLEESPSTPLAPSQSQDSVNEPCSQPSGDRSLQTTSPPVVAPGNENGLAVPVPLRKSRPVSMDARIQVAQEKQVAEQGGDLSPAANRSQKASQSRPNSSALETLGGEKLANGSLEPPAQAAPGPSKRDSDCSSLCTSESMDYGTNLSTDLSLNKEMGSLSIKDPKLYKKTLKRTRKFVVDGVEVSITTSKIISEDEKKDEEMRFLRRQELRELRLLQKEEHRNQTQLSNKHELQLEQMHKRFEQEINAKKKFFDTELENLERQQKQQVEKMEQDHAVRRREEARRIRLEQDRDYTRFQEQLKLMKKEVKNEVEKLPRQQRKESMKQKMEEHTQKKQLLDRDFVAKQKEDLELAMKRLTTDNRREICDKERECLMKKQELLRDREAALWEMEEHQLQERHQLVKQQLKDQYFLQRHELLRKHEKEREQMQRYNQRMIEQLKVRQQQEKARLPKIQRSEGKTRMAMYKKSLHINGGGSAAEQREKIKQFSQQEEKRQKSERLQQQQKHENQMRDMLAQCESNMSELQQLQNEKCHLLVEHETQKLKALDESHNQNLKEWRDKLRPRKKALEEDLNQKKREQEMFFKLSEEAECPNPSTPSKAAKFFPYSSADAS
Sequence of NT-3 growth factor receptor (Homo sapiens) (Q16288 32-839 limits assumed): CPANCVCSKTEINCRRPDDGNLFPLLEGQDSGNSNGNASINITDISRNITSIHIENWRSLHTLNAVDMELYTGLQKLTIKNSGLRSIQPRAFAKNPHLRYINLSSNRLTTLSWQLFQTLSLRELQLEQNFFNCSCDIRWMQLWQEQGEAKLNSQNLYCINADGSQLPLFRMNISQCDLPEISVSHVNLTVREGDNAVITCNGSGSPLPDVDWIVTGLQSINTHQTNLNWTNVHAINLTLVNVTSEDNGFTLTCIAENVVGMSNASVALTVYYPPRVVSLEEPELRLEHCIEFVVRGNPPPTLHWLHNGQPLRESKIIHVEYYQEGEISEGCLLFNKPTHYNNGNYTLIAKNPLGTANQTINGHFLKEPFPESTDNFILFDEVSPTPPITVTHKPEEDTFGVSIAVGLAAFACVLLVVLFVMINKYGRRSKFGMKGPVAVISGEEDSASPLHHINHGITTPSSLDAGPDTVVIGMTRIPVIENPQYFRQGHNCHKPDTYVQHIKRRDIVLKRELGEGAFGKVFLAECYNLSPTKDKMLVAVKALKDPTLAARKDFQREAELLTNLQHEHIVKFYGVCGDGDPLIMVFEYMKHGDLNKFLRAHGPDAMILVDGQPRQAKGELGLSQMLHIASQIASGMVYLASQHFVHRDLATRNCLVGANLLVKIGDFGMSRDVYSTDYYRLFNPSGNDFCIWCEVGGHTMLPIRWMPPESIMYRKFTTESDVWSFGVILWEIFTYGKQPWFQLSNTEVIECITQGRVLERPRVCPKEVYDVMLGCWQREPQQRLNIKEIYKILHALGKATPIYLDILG
Sequence of High affinity nerve growth factor receptor (Homo sapiens) (P04629 33-796 limits assumed): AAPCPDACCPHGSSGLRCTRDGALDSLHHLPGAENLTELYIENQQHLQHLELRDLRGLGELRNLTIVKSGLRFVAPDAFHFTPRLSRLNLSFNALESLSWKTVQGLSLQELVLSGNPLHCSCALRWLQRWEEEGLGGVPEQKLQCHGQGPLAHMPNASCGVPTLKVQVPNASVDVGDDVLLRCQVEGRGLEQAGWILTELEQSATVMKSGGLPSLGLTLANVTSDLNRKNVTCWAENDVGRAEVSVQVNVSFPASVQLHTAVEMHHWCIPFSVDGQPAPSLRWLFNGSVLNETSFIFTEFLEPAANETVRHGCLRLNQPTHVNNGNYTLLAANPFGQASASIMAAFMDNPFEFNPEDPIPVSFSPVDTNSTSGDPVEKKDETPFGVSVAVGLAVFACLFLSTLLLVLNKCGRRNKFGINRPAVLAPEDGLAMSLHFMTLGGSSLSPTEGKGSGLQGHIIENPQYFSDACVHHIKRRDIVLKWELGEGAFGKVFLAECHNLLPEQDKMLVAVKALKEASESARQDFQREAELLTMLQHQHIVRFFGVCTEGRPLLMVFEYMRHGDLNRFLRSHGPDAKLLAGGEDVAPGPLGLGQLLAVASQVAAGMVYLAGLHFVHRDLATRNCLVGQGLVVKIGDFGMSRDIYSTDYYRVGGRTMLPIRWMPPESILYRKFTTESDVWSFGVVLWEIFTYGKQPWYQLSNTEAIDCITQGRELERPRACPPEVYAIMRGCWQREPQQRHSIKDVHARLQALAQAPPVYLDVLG
Sequence of BDNF/NT-3 growth factors receptor (Homo sapiens) (Q16620 32-822 limits assumed): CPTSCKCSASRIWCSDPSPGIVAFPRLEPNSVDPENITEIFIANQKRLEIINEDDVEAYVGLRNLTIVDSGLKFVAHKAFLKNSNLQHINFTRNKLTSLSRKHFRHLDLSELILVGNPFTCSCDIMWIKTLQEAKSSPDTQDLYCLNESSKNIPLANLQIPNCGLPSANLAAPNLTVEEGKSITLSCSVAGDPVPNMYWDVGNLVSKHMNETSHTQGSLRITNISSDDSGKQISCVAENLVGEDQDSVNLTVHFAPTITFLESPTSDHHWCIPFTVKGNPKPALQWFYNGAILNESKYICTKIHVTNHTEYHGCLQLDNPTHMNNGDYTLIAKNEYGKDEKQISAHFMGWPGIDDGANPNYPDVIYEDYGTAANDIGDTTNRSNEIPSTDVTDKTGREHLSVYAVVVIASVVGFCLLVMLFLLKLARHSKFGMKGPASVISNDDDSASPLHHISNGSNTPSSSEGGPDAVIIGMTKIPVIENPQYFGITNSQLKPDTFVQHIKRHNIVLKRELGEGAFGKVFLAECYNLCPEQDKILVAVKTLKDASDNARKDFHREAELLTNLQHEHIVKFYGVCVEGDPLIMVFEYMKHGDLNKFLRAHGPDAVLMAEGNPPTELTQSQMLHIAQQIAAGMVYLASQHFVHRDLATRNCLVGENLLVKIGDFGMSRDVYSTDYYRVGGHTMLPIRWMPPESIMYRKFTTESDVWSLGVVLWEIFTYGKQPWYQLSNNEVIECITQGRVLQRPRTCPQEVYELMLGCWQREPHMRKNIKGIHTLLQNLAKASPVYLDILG

Turning to `COc1cc(N2CCN(C(C)C)CC2)ccc1Nc1nc(Nc2ccc(F)cc2C(=O)NC[C@@H](O)CO)c2cc[nH]c2n1`, the inhibition in [1] was 1.99%; in experiment [2], 3.32%; in experiment [3], 5.92%; in [4], 3.35%; in experiment [5] it was 4.57%; in [6], -1.48%. For the same molecule, the inhibition in experiment [7] is -0.56%; in experiment [8], -4.74%; in [9], 82%; in experiment [10], -1.18%; in [11], -2.23%; in [12], -2.39%. Moreover, the inhibition in experiment [13] is 3.15%; in [14], -2.54%; in experiment [15] it was -7.09%; in experiment [16], 6.3%; in experiment [17], 9.7%; in experiment [18], 1.34%. The values for the inhibition in [19] and in experiment [20] were 1.33% and 4.24%, respectively.
On to `CS(=O)(=O)CCNCc1ccc(-c2ccc3ncnc(Nc4ccc(OCc5ccccc5)c(Br)c4)c3c2)o1`, for which the inhibition was 0.51% in [1]; 3% in experiment [2]; 4.04% in [3]; 2% in experiment [4]; 1.45% in experiment [5]; -5.68% in experiment [6]. Besides, the inhibition in experiment [7] is 2.31%; in experiment [8], -5.11%; in experiment [9], 10.2%; in [10] it was -1.23%; in experiment [11], -1.79%; in experiment [12] it was -1.52%. The inhibition was 3.89% in [13]; -3.26% in [14]; 1.56% in experiment [15]; 8.55% in experiment [16]; 16.4% in experiment [17]; 0.72% in experiment [18]. Further, the inhibition turned out to be 0.4% in experiment [19] and 3.17% in [20].
With `CCc1cccc(CC)c1/C=C/c1cncc(C(=O)NC)c1`, the inhibition in experiment [1] worked out at 1.65%; in experiment [2], 1.04%; in [3] it was 3.79%; in experiment [4] it was 1.36%; in experiment [5], 3.49%; in experiment [6], 3.65%. Moreover, the inhibition was 8.4% in experiment [7]; -7.46% in experiment [8]; -0.69% in experiment [9]; 2.26% in experiment [10]; 6.42% in experiment [11]; -0.55% in experiment [12]. The inhibition in experiment [13] is 6.73%; in [14], 0.82%; in [15], 11.7%; in experiment [16] it was 1.38%; in [17], 5.08%; in experiment [18], 0.77%. Besides, the results for the inhibition in [19] and in [20] were 0.32% and 1.73%, respectively.
In the case of `CS(=O)(=O)CCNCc1cc(-c2cc3c(Nc4ccc(OCc5cccc(F)c5)c(Cl)c4)ncnc3s2)cs1`, the inhibition is 7.01% in experiment [1]; 3.47% in [2]; 5.03% in experiment [3]; 5.13% in [4]; 3.52% in experiment [5]; 7.43% in experiment [6]. The inhibition in [7] is 6.57%; in experiment [8], -4.26%; in [9], 9.22%; in experiment [10] it was 4.18%; in experiment [11] it was 4.87%; in experiment [12], 5.13%. In addition, the inhibition in experiment [13] was 9.34%; in [14] it was 3.65%; in experiment [15], 8.71%; in experiment [16] it was 9.33%; in experiment [17] it was 12.9%; in experiment [18], 0.39%. In addition, the results for the inhibition in experiment [19] and in experiment [20] were 3.81% and 4.31%, respectively.

The values above are taken from ChEMBL document CHEMBL1961873, “Compounds: GSK PKIS; Assays: Nanosyn kinase panel” (2012).
